Measured values published in ChEMBL document CHEMBL4513216, “Probing the Open Global Health Chemical Diversity Library for Multistage-Active Starting Points for Next-Generation Antimalarials” (ACS Infect Dis, 2020).
Hit rate of the full screen: of about 69,000 compounds, about 8,600 (12%) showed an effect of 50% or more. The sample holds strong results, similar compounds and a random draw of the others, so the mix is not that of the screen.

Tested on: Plasmodium berghei
Assay: Screen against P. berghei liver stage (PbLuc), transformed with Luciferase, at 10uM
Type: functional, HepG2
Details: tested at 10 uM

SMILES	INHIBITION [%]
COc1ccc(CCC2CCCN(CC(=O)O)C2)cc1 (stereo unspecified)	23.9
CN1CCOC(CNCc2coc(-c3cccc(Cl)c3)n2)C1 (stereo unspecified)	33.7
c1cc2cc[nH]c2c(CC2CN(Cc3cncs3)C2)n1	-0.232
CSCC(=O)N(C)Cc1noc(-c2ccccc2)n1	55.9
COc1ccccc1N1CCC(CNCc2cccc(C#N)c2)C1 (stereo unspecified)	53.3
O=C(c1cscn1)N1CC[C@]2(C[C@@H](OCCN3CCCC3)CO2)C1	43.2
c1cncc(N2CCOC3(CCCN(c4nncs4)C3)C2)c1 (stereo unspecified)	26.3
Cc1nn2cc(CNc3nccc(CCC(F)(F)F)n3)nc2s1	-4.91
Cc1nn(C)c(N(C)C)c1CNCc1cccnc1	40.7
CNC(=O)[C@H]1C[C@@H]2CN(S(=O)(=O)c3ccc(OC)cc3)C[C@@H]2N1C	46.6
Cc1nc(CCNC(=O)C2CCN(C(C)C)CC2)sc1Cl	-3.72
Cc1nc(C2CCCN2CC(=O)N(C)Cc2ccsc2)no1 (stereo unspecified)	13.3
CN1CCN(C2CCN(CCOc3ccc(C#N)cc3)CC2)C1=O	41.5
CC(C)C(NC(=O)Cn1ccc(=O)n(C)c1=O)c1ccc(F)cc1 (stereo unspecified)	53.8
Cc1noc(C(C)C)c1C(=O)NS(=O)(=O)c1ccc(Cl)cc1	-28.4
Cc1nc(O)cc(CN2CC=C(c3cnn(C(C)(C)C)c3)CC2)n1	-33.2
Cc1cc(CN2C[C@@H]3CCCO[C@@H]3[C@H](N(C)C(C)C)C2)no1	71.6
Cn1cccc1C(=O)N1C[C@@H]2CC[C@H]1CN(Cc1cscn1)C2	-9.39
CN(CC1COc2ccccc2O1)C(=O)NCCCn1cccn1 (stereo unspecified)	-14.4
CC(C)CC(C)NC1CCN(c2ccc(-c3cscn3)cc2)CC1 (stereo unspecified)	45.2
Cc1nc(CC(=O)N2CCCC2Cn2cccn2)cs1 (stereo unspecified)	19.4
OC1COCCN(Cc2cccc(N3CCOCC3)c2)C1 (stereo unspecified)	15.9
Cc1nc(-c2cccs2)ccc1C(=O)N1CCN(CC(C)O)CC1 (stereo unspecified)	55.4

SMILES	INHIBITION [%]
Cc1ccc(C)c(OCC(O)Cn2ncc3cnn(C)c(=O)c32)c1 (stereo unspecified)	-28.9
Cc1cnn(CC2CCCCN2CC(=O)N(C)Cc2ccc(C)o2)c1 (stereo unspecified)	53.4
CCOCC(=O)N1CC[C@H]2OCC[C@@]2(COc2ncccc2F)C1	-23.4
Cn1cc(C2COC3(CCN(C(=O)c4cccc(O)c4)CC3)C2)cn1 (stereo unspecified)	32.2
COc1ccc(C)cc1CN(C)CC(=O)NC1(C)CCS(=O)(=O)C1 (stereo unspecified)	29.7
CCN1CCC2(CC1)CC(COC)N(Cc1csc(C)n1)C2 (stereo unspecified)	8.85
CCCOCC1CCN(C(=O)c2cnc(-c3cccnc3)nc2O)C1 (stereo unspecified)	-27.3
Cc1ccc2c(c1)C1(CCN(C(=O)C3CC3)CC1)CC2N1CCOCC1 (stereo unspecified)	10.7
CC(C)C(=O)N1CCC(Cc2nccnc2Nc2ccccn2)CC1	23.4
COc1ccc(C)cc1NC(=O)Cn1nc(C)c(C#N)c1N	16.8
Cc1ccc(N2C[C@H]3CCC[C@@]3(COc3cccnc3)C2)nn1	-44.2
O[C@@H]1CCN(CC2CC2)[C@H]1Cc1ccccc1	-14.4
Cc1cccc(OCCCNC(=O)NC(C)c2nncn2C)c1 (stereo unspecified)	15.9
COCC1CN(Cc2ccoc2)Cc2nn(CC3CC3)cc21 (stereo unspecified)	1.9
O=C(Cc1nc(-c2ccncc2)n[nH]1)NCCCN1CCOCC1	66.3
CC(C)COC1CCN(S(=O)(=O)Cc2cccc(F)c2)CC1	20.9
Cc1ccsc1[C@@H]1CCN(C(=O)c2cc3ccccc3[nH]2)C[C@H]1O	66.9
Cc1ccc(C(=O)N2CCC3(CCCN(c4ccc(C)nn4)C3)C2)cn1 (stereo unspecified)	18.6
Cc1noc(C)c1S(=O)(=O)NC(=O)COc1ccc2c(c1)CCC2	45.3
COc1cccc(CN2CCCC(c3cc(C(N)=O)[nH]n3)C2)c1 (stereo unspecified)	-7.31
Cc1cc(CN2CC[C@H]3C[C@@H](c4nccs4)O[C@@H]3C2)no1	57.9
Cc1ccc(CCN2CCC(N(C)Cc3noc(C4CC4)n3)C2)cc1 (stereo unspecified)	27.9
CC(=O)N1CCc2ncn(C)c2C1C(=O)N1CCCC1 (stereo unspecified)	45.8

SMILES	INHIBITION [%]
CCC(C)NC(=O)CS(=O)(=O)Cc1nc(-c2cccs2)no1 (stereo unspecified)	46.4
CC(=O)Nc1cccc2c1ccn2CC(=O)NC(C)C	22
COCCCC(=O)NCc1cccc(NC(N)=O)c1	15.8
CCc1cc(CNC(=O)NCC(c2ccco2)N2CCCC2)[nH]n1 (stereo unspecified)	36.6
NC(=O)c1cc(C2CCCN(CCOc3ccc(F)cc3)C2)n[nH]1 (stereo unspecified)	27.25
Fc1cnc(N2CCN3C[C@H](Oc4cncnc4)C[C@H]3C2)nc1	56.4
O=C(c1cc2cc(F)ccc2[nH]1)N1CCCCC1Cn1cccn1 (stereo unspecified)	-12.2
CCc1ncc(C(=O)N(CC)CCOC)cn1	29.2
CS(=O)(=O)N1CCOCC2(CN(Cc3ccc(F)cc3)CCO2)C1 (stereo unspecified)	57.4
O=C(c1ccco1)N(CC(F)(F)F)C1CCCOC1 (stereo unspecified)	9.16
O=C(C1CCCN(Cc2cccnc2)C1)N1CCc2sccc2C1 (stereo unspecified)	55.5
Cc1cc(F)ccc1N1CCCC(NC(=O)CCc2ccncc2)C1 (stereo unspecified)	29
CN(C)CCN1CCC2(CCN(C(=O)c3ccncc3)CC2)C1=O	13.7
O=C(Nc1ccc(F)cc1)N1C[C@@H]2C[C@H](C(=O)N3CCCC3)[C@H](C1)O2	7.67
CC(C(=O)Nc1ccc(N2CCOCC2)nc1)n1cncn1 (stereo unspecified)	53
COCCNc1ncc(-c2cc(C)no2)c(-c2ccco2)n1	47.4
Cn1ncc2c(=O)[nH]c(CN3CCCC3CC(C)(C)C)nc21 (stereo unspecified)	19.6
Cc1ccc(NC2CCN(C(=O)c3ccc4c(c3)CCC4)CC2)nn1	18.2
c1cnc(-c2noc(C3CN(Cc4ccsc4)C3)n2)cn1	28.3
CN(C)CCOCC1CN(CC2CCOCC2)Cc2nnn(C)c21 (stereo unspecified)	13
Cn1cc(C(=O)N2CCCC(C(=O)CCc3ccccc3)C2)cn1 (stereo unspecified)	10.7
CC(C)n1nc2c(cc1=O)CN(c1ncnc3ccsc13)CC2	86.8
COc1ccccc1C(C)CNC(=O)c1c(C)nn(C)c1OC (stereo unspecified)	0.705

SMILES	INHIBITION [%]
N#Cc1cnc2ccccc2c1N1CCC(C(=O)O)CC1	35.7
Cn1cc(-c2nnn3c2COC(CNCc2cccnc2)C3)cn1 (stereo unspecified)	27.4
Cn1ncc(C(=O)N2CCN(S(C)(=O)=O)CC2)c1Cl	-10.95
CC(C)(C)c1nc(CN2CCCC2Cn2cccn2)no1 (stereo unspecified)	60.5
Cn1cc(CN2CC[C@H]3OCC[C@@H](C(=O)NC4CCCC4)[C@@H]3C2)cn1	10
CCOC(=O)NCCC(=O)NC(C)(C)c1ccc2c(c1)OCCO2	-15.7
Cc1cc(F)ccc1-n1cc(O)c(C(=O)NCC[S+](C)[O-])n1 (stereo unspecified)	36.2
O=C(CN1CCOc2ccccc2C1)N1Cc2cnn(CCO)c2C1	71.5
CC(C)=CCN1C[C@@H]2CC[C@H]1CN(C(=O)CCc1nnc(C)[nH]1)C2	41.2
Cc1ccc(O)c(C(=O)N2CCCC(NC(=O)C(C)C)C2)c1 (stereo unspecified)	5.9
Cc1cc(C(=O)N2CCCCC2c2nc3cc(F)ccc3[nH]2)no1 (stereo unspecified)	4.97
Cc1cccc(NC(=O)C2CCCN2C(=O)c2ccco2)c1C (stereo unspecified)	72.5
CC(=O)N1CCCC1c1nnc2n1CCCCC2 (stereo unspecified)	-2.37
CCN(C(=O)c1nc2c(s1)CCCN2C)C(C)C	23.6
CN1CCN(C2CCN(C(=O)CCC3CCCC3)CC2)CC1	29.8
O=C(c1nnn(-c2ccccc2)n1)N(CCO)CCO	-7.77
COCCOCC(=O)Nc1cc(C)ccc1F	-18.9
Cc1cc(CN2CCC(N(C)Cc3noc(C4CC4)n3)C2)no1 (stereo unspecified)	33.3
CO[C@H]1CCN(S(=O)(=O)N(C)C)[C@@H]2CN(Cc3cccnc3)C[C@H]12	-18.5
CN(CC1CC1)S(=O)(=O)c1ccc(C(F)(F)F)cc1C#N	47.2
Cc1ccc(CC(=O)NC(C)C(=O)N2CCS(=O)(=O)CC2)s1 (stereo unspecified)	76.2
c1cc2cc[nH]c2c(CC2CN(Cc3cscn3)C2)n1	53.6
Cc1cc(CNC(=O)CC2CCN(C(C)C)CC2)n(C)n1	60.8

SMILES	INHIBITION [%]
CN(Cc1ccncc1)C(=O)NC1CCCN(c2ncccn2)C1 (stereo unspecified)	36.1
Cc1cc(NC(=O)c2ccccc2Br)n(C)n1	53.2
O=C(NCc1ccccn1)[C@@H]1CC[C@@H]2[C@@H](CCN2c2ncc(F)cn2)O1	40.4
CCN(CCNC(=O)c1cccc(C)c1C)C1CC1	-16
CCC(C)CNc1ccc2oc(COC)nc2c1 (stereo unspecified)	-23.2
Cc1noc(C)c1CNC(=O)N1CCC(CO)CC1	11.8
COCCNc1nc2c(c(NCc3ccncc3)n1)CCNCC2	-3.19
COc1ccc(CNC(=O)N2CCOCC2C2CC2)c(C)c1 (stereo unspecified)	17.4
CC(C)(C)OCCN1CCCC1c1nc(Cc2ccc(F)cc2)no1 (stereo unspecified)	10.6
CCN(Cc1ccc2c(c1)OCCO2)C(=O)NCCc1cnn(C)c1	8.15
Cc1noc(C)c1CCC(=O)N1CCCN(Cc2cccs2)CC1	52
Cc1cnn(CC2CCCCN2c2ncnc3ccccc23)c1 (stereo unspecified)	-34.6
CC(=O)N1CCC(c2cc3c(ncn3C)c(-c3cnn(C)c3)n2)CC1	33.4
CCOc1ccnc(N2CCN(C(=O)c3ccncc3)CC2)n1	34.7
CCOC(=O)C1CCN(C(=O)CN2CCCC2Cc2ccccc2)CC1 (stereo unspecified)	-4.93
NC(=O)c1cn(CC2CCC2)c(C2CC2)n1	-21.8
Cn1ncc(NC(=O)Cn2ccc(-c3cccc(F)c3)n2)n1	7.39
CCc1nc(CCNc2ccc(S(N)(=O)=O)cc2C#N)cs1	42.4
O=C(c1ccc(O)nc1)N1CCc2ccc(O)cc2C1	11.7
